Reference: ChEMBL document CHEMBL2218924, “A broad activity screen in support of a chemogenomic map for kinase signalling research and drug discovery” (Biochem J, 2013)

The molecules below were run against Death-associated protein kinase 1 (Homo sapiens) (UniProt P53355). Conditions: at 1 µM.
Death-associated protein kinase 1 (Homo sapiens), sequence (P53355 whole entry, looked up): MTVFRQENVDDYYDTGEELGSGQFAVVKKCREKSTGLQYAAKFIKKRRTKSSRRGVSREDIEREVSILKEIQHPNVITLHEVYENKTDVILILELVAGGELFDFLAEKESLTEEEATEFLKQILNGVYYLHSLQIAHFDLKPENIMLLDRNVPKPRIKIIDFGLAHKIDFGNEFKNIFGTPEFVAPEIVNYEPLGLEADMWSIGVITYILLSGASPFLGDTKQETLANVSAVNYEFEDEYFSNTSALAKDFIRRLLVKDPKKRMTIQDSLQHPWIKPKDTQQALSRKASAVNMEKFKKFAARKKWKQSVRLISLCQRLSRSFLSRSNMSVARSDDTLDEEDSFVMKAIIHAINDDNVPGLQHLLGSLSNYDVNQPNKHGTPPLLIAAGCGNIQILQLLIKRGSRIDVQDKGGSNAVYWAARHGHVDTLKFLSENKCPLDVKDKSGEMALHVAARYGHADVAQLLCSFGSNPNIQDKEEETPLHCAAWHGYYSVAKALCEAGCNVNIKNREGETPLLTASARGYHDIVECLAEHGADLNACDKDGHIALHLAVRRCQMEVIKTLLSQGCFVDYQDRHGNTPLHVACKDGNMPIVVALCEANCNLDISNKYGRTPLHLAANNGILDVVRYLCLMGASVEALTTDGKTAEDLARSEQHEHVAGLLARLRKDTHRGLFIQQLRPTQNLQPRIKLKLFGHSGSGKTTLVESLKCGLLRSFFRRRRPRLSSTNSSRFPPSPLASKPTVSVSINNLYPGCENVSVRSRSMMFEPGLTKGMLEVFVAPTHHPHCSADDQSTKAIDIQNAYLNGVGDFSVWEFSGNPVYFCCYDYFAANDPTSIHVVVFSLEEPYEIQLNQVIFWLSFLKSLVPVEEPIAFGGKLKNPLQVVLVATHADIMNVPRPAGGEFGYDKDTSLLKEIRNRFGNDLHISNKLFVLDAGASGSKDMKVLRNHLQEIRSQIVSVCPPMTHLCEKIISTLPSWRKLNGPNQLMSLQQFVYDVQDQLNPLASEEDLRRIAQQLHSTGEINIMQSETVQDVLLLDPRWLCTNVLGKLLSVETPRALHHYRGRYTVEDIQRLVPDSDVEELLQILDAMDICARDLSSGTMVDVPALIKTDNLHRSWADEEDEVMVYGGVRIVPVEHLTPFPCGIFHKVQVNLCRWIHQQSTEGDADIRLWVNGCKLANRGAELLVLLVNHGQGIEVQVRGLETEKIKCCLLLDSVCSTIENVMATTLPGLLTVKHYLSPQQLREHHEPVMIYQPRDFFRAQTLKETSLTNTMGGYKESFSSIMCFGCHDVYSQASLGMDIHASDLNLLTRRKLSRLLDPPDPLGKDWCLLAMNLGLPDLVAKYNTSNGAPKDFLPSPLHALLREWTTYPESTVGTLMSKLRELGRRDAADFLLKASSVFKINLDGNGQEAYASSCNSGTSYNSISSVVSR

SMILES	residual activity
Nc1cccc(-c2cc3c(Oc4cccc(O)c4)ncnc3[nH]2)c1	89%
Nc1ncnc2c1cnn2-c1ccccc1	84%
Cc1cncc2cccc(S(=O)(=O)N3CCCN(C(=O)CN)C[C@H]3C)c12	88%
COc1cc2ncnc(Nc3cccc(Cl)c3)c2cc1OC	104%
CN(C)c1ccc(/C=C2\C(=O)Nc3ccccc32)cc1	102%
CC(C)N(CCC(=O)c1ccc2ccccc2c1)Cc1ccccc1	86%
Cc1cc2ncc(-c3ccccc3)nc2cc1C	92%
Ic1cccc(CSc2nnc(-c3ccncc3)o2)c1	90%
O=[N+]([O-])c1ccc(-c2nc(-c3ccc(F)cc3)c(-c3ccncc3)[nH]2)cc1	74%
Nc1n[nH]c2nnc(-c3c(-c4ccccc4)nn4ccccc34)cc12	83%
Cn1cnc2cc3c(Nc4cccc(Br)c4)ncnc3cc21	94%
O=C1NC(=O)C(c2cn(CCCO)c3ncccc23)=C1c1cnccn1	94%
O=C1C(Cl)=C(N2C(=O)CCC2=O)C(=O)c2ccccc21	91%
COc1cc2ncc(-c3ccccc3)nc2cc1OC	87%
CC(C)(C)c1nc2c3ccc(F)cc3c3c(=O)[nH]ccc3c2[nH]1	8%
N#CC(C#N)=C(N)/C(C#N)=C/c1ccc(O)cc1	85%
COc1ccc(Cl)cc1NC(=O)Nc1cc(C)nc2ccccc12	94%
N#Cc1c(NC(=O)c2cccc3ccccc23)sc2c1CCCC2	93%
COc1cc2nccc(Oc3ccc(NC(=O)Nc4cc(C)on4)c(Cl)c3)c2cc1OC	105%
Oc1n[nH]c2nnc(-c3c(-c4ccccc4)nn4ccccc34)cc12	52%
Cn1cc(/C=C2\C(=O)Nc3ccc(S(N)(=O)=O)cc32)c2ccccc21	94%
COc1cc2ncnc(Nc3ccc(NC(=O)c4ccccc4)cc3)c2cc1OC	95%
Cn1nc2c3c(cccc31)C(=O)c1ccccc1-2	85%
COc1cc2ncnc(N3CCN(C(=O)Nc4ccc(Oc5ccccc5)cc4)CC3)c2cc1OC	90%
CC(C)(C)n1nc(Cc2cccc3ccccc23)c2c(N)ncnc21	86%
O=C1c2ccccc2-[n+]2ccc3c([nH]c4ccccc43)c21	86%
O=C(NC(NC(=S)Nc1ccc(F)c([N+](=O)[O-])c1)C(Cl)(Cl)Cl)C(c1ccccc1)c1ccccc1 (stereo not given)	90%
Cc1nc2cc3nc(-c4cccs4)cnc3cc2n1C	94%
O=C(O)/C=C/c1cc(Br)c(Br)c(Br)c1Br	86%
Cc1cccc(-c2[nH]c(C(C)(C)C)nc2-c2ccc3c(c2)OCO3)n1	79%
